Shown are actives, neighbours in structure and some others; about 15% of the full set was active somewhere.
HCV inh: qHTS Assay for Inhibitors of Hepatitis C Virus (HCV) | hit rate 3.4% among 340,000 | Huh7.5.1 HCVcc-Cre infection, luciferase reporter, 44 h | Potency, µM (doses to about 41.8 µM), actives largely listed as inhibitors
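Seed cells (1,000/well) for 4 h; treat with compound and infect with HCVcc-Cre, moi about 0.5. Incubate 44 h, then detect luciferase activity.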
Pf growth 48h: Primary qHTS for delayed death inhibitors of the malarial parasite plastid, 48 hour incubation | P. falciparum luciferase growth in erythrocytes, 48 h | Potency, µM (series often up to 28.7 µM), usual class: inhibitors | hit rate 5.9% among 310,000 | AID 504832, 2011
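Read-out is firefly luciferase luminescence from an integrated reporter in P. falciparum, so falling signal marks reduced parasite growth. Infected erythrocytes were at 2% hematocrit and 0.1% parasitemia (final) in Albumax-supplemented RPMI 1640.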
HCMV antiviral: qHTS Assay for inhibitors of the human cytomegalovirus (HCMV). HFF cells, HCMV-luciferase reporter, 72 h; hits give low values. activity change, negative = inhibition, % at 57.5 µM. hit rate 4.5% among 410,000. AID 1259415, 2018; in the data active = activity change below about -60%; inconclusive = no clear call, values can overlap the other calls; inactive = above about -39%
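Two compound doses tested in HFFs infected with HCMV-luciferase, MOI 1 PFU/cell, 72 h at 37C. Lysate luminescence read with OneGlo; data normalized against buffer-only and 10uM Salinomycin inhibitor controls.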
SARS PLpro yeast: qHTS of Yeast-based Assay for SARS-CoV PLP; Potency, µM (doses to about 32.9 µM), hits mostly activators; S. cerevisiae expressing SARS-CoV PLpro, growth rescue; hit rate 0.19% among 330,000; AID 485353, 2010; calls by dose curve; note: nearly all actives have a fitted effect of over 55% in size
Pf growth 96h: Primary qHTS for delayed death inhibitors of the malarial parasite plastid, 96 hour incubation; AID 504834, 2011; hit rate 6.9% among 320,000; Potency, µM (highest dose often 28.7 µM), hits mostly inhibitors; P. falciparum luciferase reporter growth, 96 h
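Compounds incubated with erythrocytes infected by luciferase-expressing P. falciparum (2% hematocrit, 0.05% parasitemia final) for 96 hours, 37 C in 5% CO2. Growth inhibition scored as decreased luciferase luminescence.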
Sm TGR block: qHTS Assay for the Inhibitors of Schistosoma Mansoni Peroxiredoxins. purified TGR, DTNB reduction, TNB absorbance 405 nm. Potency, µM (titrated, usually from 114 µM), hits mostly inhibitors. hit rate 3% among 360,000; note: nearly all actives have a fitted effect of over 60% in size
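TGR 20 nM + NADPH 100 uM (dispensed conc.), cpd preinc 15 min RT; start with NADPH (500 uM addition) then DTNB (15 mM addition). Kinetic TNB absorbance, 405 nm filter. Four-parameter Hill fit across titration.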
Of the large screens only hits and unclear results are named; the others gave an inactive call; ! = a repeat was not active. Unless noted, calls come from the whole dose curve; as a rule, active = well fitted curve in the direction sought with a large enough effect; inconclusive = small, poorly fitted or top-dose-only effect, or another doubt; inactive = no such curve, though single readings can be large; an effect the other way counts as inactive or inconclusive.

O=C1[C@@H](Oc2ccccc2)[C@@H](c2ccccc2)N1c1ccccc1	none (no result: Pf growth 48h, Pf growth 96h, Sm TGR block)
COc1ccc(-n2c(SCC(=O)N3CCOCC3)nc(O)cc2=O)cc1	Pf growth 96h 5.86µM
Cc1ccc(C(=O)Nc2ccc(-c3nc4ccccc4s3)c(O)c2)c(C)c1	HCMV antiviral -63 (no result: HCV inh, Pf growth 48h, SARS PLpro yeast, Pf growth 96h)
CCc1ccc(NC(=O)C(=O)NCC(c2ccc3c(c2)OCO3)N2CCOCC2)cc1 (stereo not given)	none (no result: HCV inh, Pf growth 48h, SARS PLpro yeast, Pf growth 96h)
Oc1ccc(C[C@H]2CNC(=S)N2CC2CCCN2C[C@H](Cc2ccc(O)cc2)N2C[C@H](Cc3ccc(O)cc3)N(CC3CCCCCC3)C2=S)cc1 (stereo not given in full)	HCV inh inconclusive, HCMV antiviral -67 (no result: Pf growth 48h, SARS PLpro yeast, Pf growth 96h, Sm TGR block)
COc1ccc(OCC(=O)NCCCCCCNC(=O)COc2ccc(OC)cc2)cc1	Pf growth 96h 2.9µM
CCc1cccc(OCC(=O)Nc2ccc(C)c(S(=O)(=O)N3CCCCCC3)c2)c1	HCV inh 8.91µM, Pf growth 48h inconclusive, Pf growth 96h inconclusive
COc1ccc(CNC(=O)c2oc3c(c2C)-c2nn(Cc4ccc(Cl)cc4)cc2CC3)cc1	none (no result: HCV inh, Pf growth 48h, SARS PLpro yeast, Pf growth 96h)
COc1ccc(-c2nnc3n(CCc4ccccc4)c(=O)c4ccccc4n23)c(OC)c1	Pf growth 48h 13.1µM, Pf growth 96h 4.65µM
COc1ccc(CNC(=O)c2ccc3c(c2)nc2n3CCC(C)C2)c(OC)c1 (stereo not given)	HCMV antiviral inconclusive (no result: HCV inh, Pf growth 48h, SARS PLpro yeast, Pf growth 96h)
Cc1cccc(N2CCN(C(=O)C3CCN(S(=O)(=O)N4CCOCC4)CC3)CC2)c1C	HCV inh 10µM, Pf growth 96h inconclusive
OCCC(N1CCOCC1)C(O)(c1ccccc1)c1ccccc1 (stereo not given)	none (no result: HCV inh, Pf growth 48h, SARS PLpro yeast, Pf growth 96h, Sm TGR block)
Cc1c(N)cccc1Cl	none (no result: Pf growth 48h, SARS PLpro yeast, Pf growth 96h, Sm TGR block)
COC(=O)C1=C(c2ccc(-c3ccccc3)c(F)c2)C[C@@H]2CC[C@H]1N2C(=O)N1CCCCC1	HCV inh inconclusive, Pf growth 48h 10µM, HCMV antiviral -75, Pf growth 96h inconclusive
Cc1ncoc1C(=O)N1CCc2c([nH]c3ccccc23)C1C1CCCCC1 (stereo not given)	Pf growth 48h 15µM, Pf growth 96h inconclusive
CC12C(=O)N(c3ccccc3C(=O)O)C(=O)C1C1C=CC2C1 (stereo not given)	none
CCCCSc1nc(NCc2ccco2)c2c3c(sc2n1)COC(C)(C)C3	Pf growth 48h 10µM, HCMV antiviral inconclusive, Pf growth 96h inconclusive, Sm TGR block inconclusive
Clc1ccccc1N1CCN(Cc2ccco2)CC1	none
CCOCc1cc(CN2CCN(c3cccc(C(F)(F)F)c3)CC2)c(O)c2ncccc12	HCMV antiviral -100 (no result: HCV inh, Pf growth 48h, SARS PLpro yeast, Pf growth 96h)
COCCC(=O)NC1CCCc2c1cnn2-c1cccc(C)c1C (stereo not given)	none
Cc1cc(=O)[nH]c(SCC(=O)O)c1C#N	none
c1ccc(-c2nnc(SCc3nc4ccccc4[nH]3)n2Cc2ccco2)nc1	HCMV antiviral -64, Pf growth 96h inconclusive, Sm TGR block inconclusive
CC1Sc2ccccc2N(CC(=O)N(C(C)C)C(C)C)C1=O (stereo not given)	none (no result: Pf growth 96h)
Cc1c(C(=O)NC(C)CCc2ccccc2)cccc1[N+](=O)[O-] (stereo not given)	Pf growth 48h inconclusive
COc1ccc(CN2CC(C(=O)NCCC(C)C)CC2=O)cc1 (stereo not given)	none
